Source: PubChem (National Center for Advancing Translational Sciences (NCATS))
Sampled rows, rich in hits. Any-hit rate of the full collection: about 8%.
KB-3-1 cytotox: KB-3-1 parental cell cytotoxicity | KB-3-1 viability, CellTiter-Glo ATP luminescence, 72 h | 400,000 tested, 1.4% active | Potency, µM (highest dose often 46.1 µM), usual class: cytotoxic; also: nearly all actives have a fitted effect of over 60% in size
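Viability of parental KB-3-1 cells, measured by CellTiter-Glo luminescence, followed a 72 h incubation at 37 °C with pinned compounds in phenol-red-free DMEM containing 10% FBS.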
HT1080 IDH1KD tx: kills HT-1080 cells with IDH1 knockdown. HT-1080 IDH1 knockdown viability, ATP luminescence, 48 h. Potency, µM (titrated, usually from 46.1 µM), actives largely listed as cytotoxic. 360,000 tested, 2% active
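IDH1KD HT-1080 cells, 750/well, RPMI + 5% FBS; compound pinned after 2 h settling; 48 h, 37 °C; CellTiter-Glo luminescence; % activity normalised to DMSO and no-cell wells; curves fitted, classed by r2 and efficacy.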
KB-V1 MDR tox: KB-V1 MDR subline cytotoxicity; Potency, µM (highest dose often 46.1 µM), usual class: cytotoxic; 400,000 tested, 3.4% active; KB-V1 MDR cells viability, CellTiter-Glo, 72 h; also: nearly all actives have a fitted effect of over 60% in size
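Cytotoxicity via CellTiter-Glo luminescence after 72 h compound exposure at 37 degrees C. Cells: drug-selected KB-V1 line, DMEM phenol-red free plus 10% FBS. Compounds tested at multiple concentrations; normalized data fitted to concentration-effect curves.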
MCF10A rereplic: induces DNA re-replication in MCF 10a normal breast cells; MCF 10A DNA re-replication, Hoechst nuclear intensity, 48 h; Potency, µM (series often up to 46.1 µM), most hits filed as activators; 350,000 tested, 2.9% active; also: nearly all actives have a fitted effect of over 50% in size
HT1080-NT tox: kills 2HG-producing HT-1080-NT fibrosarcoma cells. HT-1080-NT fibrosarcoma viability, CellTiter-Glo ATP luminescence, 48 h. Potency, µM (doses to about 46.1 µM), usual class: cytotoxic. 360,000 tested, 1.6% active. AID 686970;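 also: NT is the 2HG producing partner of a matched IDH1 knockdown line; nearly all actives have a fitted effect of over 55% in size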
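HT-1080-NT; 750 cells/well; 5% FBS RPMI; 48 h compound, 37 degrees C; CellTiter-Glo luminescence; curve fitting and curve-class assignment.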
SW480 rereplic: induces DNA re-replication in SW480 colon adenocarcinoma cells | SW480 DNA re-replication, Hoechst DNA content imaging, 48 h | 340,000 tested, 1.8% active | Potency, µM (series often up to 46.1 µM), hits mostly activators; also: nearly all actives have a fitted effect of over 55% in size
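250 cells/well; 23 nL cpd via pin tool; 48 hr, 37 C, 5% CO2; Hoechst 40 min; imager read of total nuclear intensity, ex 405/em 500-530 nm.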
A number is an active result; 0 = inactive; ? = inconclusive; - = no result shown; ! = a repeat was not active; [ ] = remark or other dose. Calls follow the shape of the dose curve; as a rule, active = well fitted curve in the direction sought with a large enough effect; inconclusive = small, poorly fitted or top-dose-only effect, or another doubt; inactive = no such curve, though single readings can be large; an effect the other way counts as inactive or inconclusive.

SMILES	KB-3-1 cytotox	HT1080 IDH1KD tx	KB-V1 MDR tox	MCF10A rereplic	HT1080-NT tox	SW480 rereplic
COc1ccc(CCNc2cc(C)nc(N)n2)cc1OC	0	0	0	0	0	0
O=C(CCN1C(=O)c2ccccc2S1(=O)=O)Nc1ccccc1F	0	0	0	0	0	0
CCOC(=O)Cc1c(C)nc2c(-c3cccc(Br)c3)c[nH]n2c1=O	0	?	0	7.31µM	?	18.4µM
Cc1cc(C)c2c(N)c(C(=O)N/N=C/c3ccccc3)sc2n1	0	0	0	9.2µM	?	13µM
Cc1ccc(Cl)c(NC(=S)N(CCCN2CCOCC2)Cc2ccco2)c1	0	0	?	0	?	0
O=C1/C(=C/c2ccc([N+](=O)[O-])cc2)Oc2cc(O)ccc21	0	0	0	0	0	0
COC(=O)CCSc1cc(NCCOC(C)=O)c([N+](=O)[O-])c2nonc12	0	?	0	?	21µM	0
O=C(NC(C(=O)N/N=C/c1ccccc1)c1n[nH]c(=O)c2ccccc12)c1ccccc1 (configuration not stated)	0	0	0	0	0	0
Cc1cccc(C)c1NC(=O)NS(=O)(=O)c1ccccc1	0	0	0	-	0	-
CC1CCC(C(C)C)C(OC(=O)Cn2c(-c3ccc(Br)cc3)[n+](C)c3ccccc32)C1 (configuration not stated)	18µM!	16µM	?	?	10µM	?
Cc1ccc(C)c(-n2c(-c3ccncc3)n[nH]c2=S)c1	0	0	0	0	0	0
Cc1ccc(-c2c(C#N)c(N)n3c(nc4ccccc43)c2C#N)cc1	13µM	?	?	18µM	?	18µM
O=C(Nc1ccc(Cl)c(S(=O)(=O)N2CCCCC2)c1)c1ccncc1	0	0	?	0	?	0
O=C(Nc1cccc2ccccc12)NC1CCS(=O)(=O)C1 (configuration not stated)	0	0	0	0	0	0
N#CC1=C(N)Oc2cc3ccccc3cc2C1c1cccnc1 (configuration not stated)	5.8µM	5.8µM	?	7.1µM	6.5µM	18µM
COC(=O)c1cc(NC(=O)c2cccc(C(F)(F)F)c2)c(=O)oc1C/C=N/OCc1cccc(Cl)c1Cl	0	0	0	18µM	0	0
O=C(Cc1cccs1)NNC(=O)c1ccccc1Cl	0	0	0	0	0	0
COc1ccccc1C1CC(c2c(-c3ccccc3)c3cc(Cl)ccc3[nH]c2=O)=NN1S(C)(=O)=O (configuration not stated)	?	?	?	?	26µM	?
Cn1c(N)c(C(=O)CSc2nnc(-c3ccccc3F)n2C2CC2)c(=O)n(C)c1=O	0	0	?	0	0	0
CCN(CC)C(=S)NC(=O)c1cc(OC)c(OC)c(OC)c1	0	0	0	0	23.1µM	0
CCOc1ccc2cc(/C=C/C(=O)c3ccco3)c(Cl)nc2c1	?	0	?	5.8µM	0	16.4µM
COC(=O)c1c(N)n(CCCN2CCOCC2)c2nc3ccccc3nc12	0	0	0	?	0	?
Cc1cccc(C(=O)NCC(=O)N2CCN(c3ccccn3)CC2)c1	0	0	21µM	0	0	0
Cc1nc2sc(C(N)=O)c(N)c2c2c1CCCC2	0	0	21µM	?	0	?
COc1ccc(-c2oc3ccccc3c(=O)c2OC(=O)c2ccc(C)cc2)cc1	?	0	11.6µM	0	0	0
SMILES	KB-3-1 cytotox	HT1080 IDH1KD tx	KB-V1 MDR tox	MCF10A rereplic	HT1080-NT tox	SW480 rereplic
COc1cc(NC(=O)c2csc(N)n2)cc(C(=O)Nc2cccc(C(F)(F)F)c2)c1	5.8µM	21µM	7.3µM!	?	16µM	?
CCOc1ccc(-n2c(SCC(=O)Nc3ccc(Br)cc3)nc3n[nH]c(C)c3c2=N)cc1	0	16µM	0	15µM	15µM	?
O=C(N/N=C/c1cc([N+](=O)[O-])ccc1O)c1cccc(N2CCCC2=O)c1	?	?	0	0	?	9.2µM
CC(=O)NC(c1cccc(F)c1)c1nc(-c2cnc3ccccc3c2)cs1 (configuration not stated)	0	0	0	-	0	-
COc1ccccc1-c1nnc2n1N=C(c1ccc(O)c(O)c1)CS2	?	?	?	?	0.206µM	?
CC(C)CC(=O)N/C(N)=N/c1nc2ccccc2o1	?	0	0	0	0	0
COc1ccc(C)cc1S(=O)(=O)N(CC(=O)N1CCOCC1)Cc1ccccc1	0	0	?	0	0	0
CSC(SC)=C(C#N)C(=O)c1ccccc1	0	20.6µM	?	23.1µM	?	?
O=C(NC1=NCCS1)c1ccccc1	0	0	0	0	0	0
O=S(=O)(CCN1CCN(C(c2ccccc2)c2ccccc2)CC1)C(F)(F)F	0	18µM	0	?	?	?
CC1CCC(NC(=O)C(NS(=O)(=O)c2cccc3nsnc23)C(C)C)CC1 (configuration not stated)	0	0	0	0	0	0
CC(C)OCCCN(Cc1ccco1)C(=O)c1cc2c(s1)-c1ccccc1OC2	16µM	-	9.2µM	-	-	-
O=C1N/C(=C\c2ccc(O)cc2)C(=O)c2ccccc21	?	18µM	0	3.2µM	?	13µM
C1=C(CCNc2ncnc3c2[nH]c2ccccc23)CCCC1	5.17µM	25.9µM	?	?	25.9µM	0
COc1cccc(C(=O)C[n+]2ccccc2/C=N/O)c1	0	0	0	?	0	0
COc1ccc(NC(=O)CCc2ccc(OC)c(OC)c2)cn1	0	0	0	0	0	0
COc1ccc(-c2c[n+]3c(n2-c2c(C)n(C)n(-c4ccccc4)c2=O)CCCCC3)cc1	0	0	?	0	0	0
O=C(Nc1ccc(S(=O)(=O)N2CCCC2)cc1)c1ccc([N+](=O)[O-])o1	?	14.6µM	?	1.84µM	16.4µM	0.731µM
CCOc1ccc2nc(Cl)c(C3CC(c4ccco4)=NN3S(=O)(=O)c3ccccc3)cc2c1 (configuration not stated)	0	0	0	0	0	?
COC(C[C@@H]1O[C@H]1C(=O)[C@@H](C)OCc1ccccc1)OC	?	0	0	?	0	23µM
COCCN=C(NS(=O)(=O)c1cccs1)c1ccccc1Cl	0	0	0	0	0	0
O=C(Nc1cccc(C(F)(F)F)c1)c1cccnc1N1CCOCC1	0	0	0	0	0	0.73µM
CCOC(=O)N1CCC(NC(=O)c2cc(COc3ccc(F)cc3Cl)on2)CC1	0	0	0	0	0	0
